Experimental findings from PubChem BioAssay (Tox21) are described below.

Assay [1] in a line: Nuclear factor erythroid 2-related factor 2/antioxidant responsive element (Nrf2/ARE) small molecule agonists: qHTS cell viability counter screen in human keratinocytes (AID 1919968; active = well fitted curve in the direction sought with a large enough effect in the repeat runs; an effect the other way counts as inactive or inconclusive; also: nearly all actives have a fitted effect of over 55% in size). The procedure, abridged:
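After a 5 h attachment period, ARE-reporter keratinocytes were dosed with compounds in DMSO and then cultured 23 h at 37 C. Cell viability came from CellTiter-Fluor signal read after a further 1 h.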
(In qHTS, concentration-response curves come from the screen itself.)

Assay [2] addresses Gonadotropin-releasing hormone receptor (Homo sapiens) (UniProt P30968). As to the kind of experiment: Human gonadotropin-releasing hormone receptor (GnRHR) small molecule agonists, calcium flux assay in GnRHR-HEK293 cells (AID 1920063). Also: nearly all actives have a fitted effect of over 35% in size. The method in brief:
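We seeded human GnRHR-expressing HEK293 cells for 18 hours, loaded them with calcium dye for an hour at 37 C, added test compounds, and recorded fluorescence intensity kinetically for three minutes.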
(Calcium flux is commonly read through the fluorescence of an indicator in the cells.)

The nature of assay [3]: G protein-coupled receptor (GPCR) small molecule agonists, calcium flux assay: HEK293 wild type cell line counter screen (AID 1920065). The method in brief: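 Calcium-sensitive dye, loaded 1 h at 37 C into cells cultured 18 h, reports compound-evoked calcium release as fluorescence (Ex/Em 480/540), measured over 3 min. Agonist mode; 15-point titrations, triplicate.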
Assay [4] in a line: p53 small molecule agonists, cell-based qHTS assay with human liver microsomes (AID 1963577). The method in brief:
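p53RE-bla cells, 4,000/well, compound added after 5 h, with human liver microsomes 0.5 mg/mL and NADPH 0.5 mg/mL final; 16 h at 37 C, then LiveBLAzer 2 h RT, fluorescence.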

Assay [5] in a line: p53 small molecule agonists, cell-based qHTS assay with rat liver microsomes (AID 1963578). The procedure, abridged: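 p53RE-bla cells, 4,000/well, pre-incubated 5 h, then given compounds plus rat liver microsomes (0.5 mg/mL final) and NADPH (0.5 mg/mL final). Incubation 16 h at 37 C; beta-lactamase reporter read by LiveBLAzer fluorescence after 2 h at room temperature.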
Assay [6] is described as follows: p53 small molecule agonists, cell-based qHTS assay with human liver microsomes: qHTS cell viability counter screen (AID 1963579). Also: nearly all actives have a fitted effect of over 45% in size. The method in brief: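 p53RE-bla cells, 4,000/well, dosed 5 hours after plating, with human liver microsomes (0.5 mg/mL final) plus NADPH (0.5 mg/mL final), 16 hours at 37 C. Viability read as CellTiter-Glo luminescence after 30 min at room temperature.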

A short description of assay [7]: p53 small molecule agonists, cell-based qHTS assay with rat liver microsomes: qHTS cell viability counter screen (AID 1963580). Also: nearly all actives have a fitted effect of over 45% in size. The method in brief:
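Viability is assessed in parallel with the p53 reporter read: HCT-116 p53RE-bla cells receive compounds plus rat microsomes and NADPH (0.5 mg/mL final apiece), incubate 16 h at 37 C, and then CellTiter-Glo luminescence is recorded.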

Assay [8] can be described thus: p53 small molecule agonists, cell-based qHTS assay (AID 1963582; active = well fitted activation curve with a large enough effect in the signal ratio in the repeat runs, not every such curve was filed as active; the % refers to the signal ratio). The method in brief: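 In this cell-based concentration-response screen, a p53 response element drives beta-lactamase; cells received DMSO-borne compounds after 5 h culture and were incubated a further 16 h before FRET substrate development.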
Assay [9] has as its target 5-hydroxytryptamine receptor 2A (Homo sapiens) (UniProt P28223). As to the kind of experiment: 5-hydroxytryptamine receptor 2A (HTR2A) small molecule antagonists, cell-based qHTS assay (AID 1963586). Also: nearly all actives have a fitted effect of over 45% in size. The method in brief:
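Antagonist-mode intracellular calcium assay: DOI (4 nM) added after 5 min compound pre-incubation at room temperature to dye-loaded HTR2A-CHO cells. Fluorescence followed for 3 min, sampled every second.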

The target is the same in assay [10]. As to the kind of experiment: 5-hydroxytryptamine receptor 2A (HTR2A) small molecule agonists, cell-based qHTS assay (AID 1963587). Also: nearly all actives have a fitted effect of over 30% in size. The procedure, abridged: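 CHO cells stably expressing human HTR2A, plated 18 h, loaded with calcium dye 1 h at 37 C. Agonist mode: compounds added and intracellular calcium fluorescence recorded kinetically for 2 min at 1 sec intervals.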

The target in assay [11] is Muscarinic acetylcholine receptor M1 (Homo sapiens) (UniProt P11229). As to the kind of experiment: Cholinergic receptor muscarinic 1 (CHRM1) small molecule antagonists, cell-based qHTS assay (AID 1963588). Also: nearly all actives have a fitted effect of over 40% in size. The method in brief:
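CHRM1-CHO calcium-flux assay, antagonist mode. Cells were seeded 18 h, dye-loaded 1 h at 37 C and given compound for 5 min at RT, then acetylcholine was added at 50nM. FDSS fluorescence was read 3 min; 15 concentrations, three runs.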

For assay [12] the target is unchanged. As to the kind of experiment: Cholinergic receptor muscarinic 1 (CHRM1) small molecule agonists, cell-based qHTS assay (AID 1963589). Also: nearly all actives have a fitted effect of over 35% in size. The method in brief: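 Measures agonist-induced intracellular calcium rise. Stable human CHRM1 CHO line, 1 h dye load at 37 C, compounds from DMSO, kinetic fluorescence read.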
Assay [13] is described as follows: cAMP Responsive Elements (CRE) small molecule agonists, cell-based qHTS assay (AID 1963590). The procedure, abridged:
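A CRE-responsive beta-lactamase reporter in HEK 293T cells was used. Treatment ran 3 h at 37 C; detection used LiveBLAzer B/G FRET substrate for 2 h at room temperature.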

Assay [14] can be described thus: cAMP Responsive Elements (CRE) small molecule antagonists, cell-based qHTS assay (AID 1963591; active = well fitted inhibition curve with a large enough effect in the signal ratio in the repeat runs, not every such curve was filed as active; the % refers to the signal ratio). The procedure, abridged: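 HEK293T cells carrying a CRE-driven beta-lactamase reporter receive compound and NKH477 (0.25 uM final) for 3 h. Fluorescence from LiveBLAzer B/G FRET substrate is read after 2 h at room temperature.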
Assay [15] addresses Beta-2 adrenergic receptor (Homo sapiens) (UniProt P07550). As to the kind of experiment: Adrenergic beta2 receptor (ADRB2) small molecule antagonists, cell-based qHTS assay (AID 1963592). Also: series mostly up to about 92 µM; nearly all actives have a fitted effect of over 50% in size. The procedure, abridged: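 Cells (CHO, stable ADRB2 overexpression) incubated 18-20hr at 37C; compounds added from DMSO; agonist mix (1nM isoproterenol, 100uM IBMX, 25uM Ro-20-1724) added; 0.5hr RT; d2-cAMP and anti-cAMP-cryptate added; 1hr RT; 665/615 nm read.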

The target of assay [16] is D(2) dopamine receptor (Homo sapiens) (UniProt P14416). Put plainly: Dopamine D2 receptor (DRD2) small molecule agonists, cell-based qHTS assay (AID 1963594). Also: nearly all actives have a fitted effect of over 35% in size. Also: potency is read from the fitted curve at half-maximal effect. The method in brief:
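HEK293 cells stably expressing human DRD2, pre-treated with PDE inhibitor Ro20-1724 (0.1 mM final) and compound 10 min at room temperature, then stimulated with NKH477 (200nM […]) for 30 min. cAMP read by HTRF (665/620 nm).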

Assay [17] has the same target. Put plainly: Dopamine D2 receptor (DRD2) small molecule antagonists, cell-based qHTS assay (AID 1963595; active = well fitted inhibition curve with a large enough effect in the signal ratio in the repeat runs, with a control signal flat; the % refers to the signal ratio). The method in brief:
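Antagonism was scored as restored cAMP in HEK293-DRD2 cells. These cells were stimulated with 200 nM NKH477 and 12 nM quinpirole for 30 min at room temperature, in the presence of 0.1 mM Ro20-1724.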

The target of assay [18] is KiSS-1 receptor (Homo sapiens) (UniProt Q969F8). As to the kind of experiment: Human kisspeptin (KISS1R) small molecule agonists, calcium flux assay in KISS1R-HEK293 cells (AID 1920064; active = well fitted curve in the direction sought with a large enough effect in the repeat runs; an effect the other way counts as inactive or inconclusive). The method in brief: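 Kinetic calcium assay, 1 s sampling over 3 min at Ex/Em 480/540, in HEK293 cells engineered with human KISS1R; compounds delivered in DMSO after 1 h dye loading.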

A short description of assay [19]: p53 small molecule agonists, cell-based qHTS assay: qHTS cell viability counter screen (AID 1963581). Also: nearly all actives have a fitted effect of over 45% in size. The procedure, abridged:
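Following 5 h attachment, HCT-116 p53RE-bla cells took up compound for 16 h at 37 C; the reporter was read with B/G FRET substrate (2 h RT), and viability then via CellTiter-Glo ATP luminescence.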

A short description of assay [20]: Nuclear factor erythroid 2-related factor 2/antioxidant responsive element (Nrf2/ARE) small molecule agonists: luciferase reporter gene qHTS assay in human keratinocytes (AID 1919969). Also: nearly all actives have a fitted effect of over 35% in size. On the technique in general: A reporter such as luciferase makes a cellular process visible.

Unmarked numbers belong to inactive results. Inconclusive results are not listed. Activity calls are given as the source filed them. Unless noted, calls follow the shape of the full dose curve.

Sequence of Beta-2 adrenergic receptor (Homo sapiens) (P07550 whole entry, looked up): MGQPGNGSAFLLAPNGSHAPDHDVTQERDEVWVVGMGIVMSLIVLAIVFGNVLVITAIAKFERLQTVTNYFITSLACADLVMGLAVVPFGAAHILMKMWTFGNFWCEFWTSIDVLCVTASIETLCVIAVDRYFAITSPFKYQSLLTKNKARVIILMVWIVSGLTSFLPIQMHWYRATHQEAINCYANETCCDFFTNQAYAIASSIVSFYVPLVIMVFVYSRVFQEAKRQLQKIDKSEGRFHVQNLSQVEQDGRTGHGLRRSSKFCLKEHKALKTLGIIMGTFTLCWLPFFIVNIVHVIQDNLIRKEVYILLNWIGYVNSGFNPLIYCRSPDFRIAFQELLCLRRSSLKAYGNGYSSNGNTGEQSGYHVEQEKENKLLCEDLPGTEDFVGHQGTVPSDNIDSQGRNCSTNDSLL
Sequence of 5-hydroxytryptamine receptor 2A (Homo sapiens) (P28223 whole entry, looked up): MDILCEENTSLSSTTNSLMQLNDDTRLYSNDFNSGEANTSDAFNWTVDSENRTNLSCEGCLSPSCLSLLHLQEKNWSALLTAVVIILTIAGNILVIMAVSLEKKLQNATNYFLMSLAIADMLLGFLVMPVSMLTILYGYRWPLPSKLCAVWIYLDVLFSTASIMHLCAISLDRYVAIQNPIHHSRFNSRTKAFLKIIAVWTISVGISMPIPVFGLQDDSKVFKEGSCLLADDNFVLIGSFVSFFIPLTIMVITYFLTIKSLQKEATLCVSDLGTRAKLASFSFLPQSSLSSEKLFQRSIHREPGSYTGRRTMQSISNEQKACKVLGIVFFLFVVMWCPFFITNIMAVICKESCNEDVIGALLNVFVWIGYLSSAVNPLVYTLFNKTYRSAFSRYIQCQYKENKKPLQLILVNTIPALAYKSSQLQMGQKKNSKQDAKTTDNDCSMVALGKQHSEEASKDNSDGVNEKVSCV
Sequence of D(2) dopamine receptor (Homo sapiens) (P14416 whole entry, looked up): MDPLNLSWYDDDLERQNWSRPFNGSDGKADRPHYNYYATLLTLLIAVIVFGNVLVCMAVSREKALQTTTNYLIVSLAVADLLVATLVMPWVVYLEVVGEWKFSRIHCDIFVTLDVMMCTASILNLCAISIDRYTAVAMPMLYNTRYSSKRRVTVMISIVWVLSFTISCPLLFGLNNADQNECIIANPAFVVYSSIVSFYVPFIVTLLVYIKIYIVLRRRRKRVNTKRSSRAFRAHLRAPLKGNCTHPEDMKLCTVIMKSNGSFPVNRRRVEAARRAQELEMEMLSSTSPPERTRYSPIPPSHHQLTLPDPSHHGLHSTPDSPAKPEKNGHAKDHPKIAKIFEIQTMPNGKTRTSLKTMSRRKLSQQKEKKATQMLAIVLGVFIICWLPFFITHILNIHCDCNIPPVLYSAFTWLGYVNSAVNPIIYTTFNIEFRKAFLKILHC
Sequence of Muscarinic acetylcholine receptor M1 (Homo sapiens) (P11229 whole entry, looked up): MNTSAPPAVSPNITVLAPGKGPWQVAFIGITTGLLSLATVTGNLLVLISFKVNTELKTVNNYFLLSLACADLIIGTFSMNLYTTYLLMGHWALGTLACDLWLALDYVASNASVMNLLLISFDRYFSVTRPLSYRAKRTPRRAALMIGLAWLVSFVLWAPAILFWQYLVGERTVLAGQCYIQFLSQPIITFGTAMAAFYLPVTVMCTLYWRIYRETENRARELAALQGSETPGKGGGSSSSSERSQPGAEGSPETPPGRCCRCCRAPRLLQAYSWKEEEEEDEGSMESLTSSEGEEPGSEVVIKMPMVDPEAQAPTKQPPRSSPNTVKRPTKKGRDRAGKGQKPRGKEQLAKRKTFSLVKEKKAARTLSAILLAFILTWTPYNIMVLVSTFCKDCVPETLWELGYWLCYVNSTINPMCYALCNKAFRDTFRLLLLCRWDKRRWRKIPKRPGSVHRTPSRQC
Sequence of KiSS-1 receptor (Homo sapiens) (Q969F8 whole entry, looked up): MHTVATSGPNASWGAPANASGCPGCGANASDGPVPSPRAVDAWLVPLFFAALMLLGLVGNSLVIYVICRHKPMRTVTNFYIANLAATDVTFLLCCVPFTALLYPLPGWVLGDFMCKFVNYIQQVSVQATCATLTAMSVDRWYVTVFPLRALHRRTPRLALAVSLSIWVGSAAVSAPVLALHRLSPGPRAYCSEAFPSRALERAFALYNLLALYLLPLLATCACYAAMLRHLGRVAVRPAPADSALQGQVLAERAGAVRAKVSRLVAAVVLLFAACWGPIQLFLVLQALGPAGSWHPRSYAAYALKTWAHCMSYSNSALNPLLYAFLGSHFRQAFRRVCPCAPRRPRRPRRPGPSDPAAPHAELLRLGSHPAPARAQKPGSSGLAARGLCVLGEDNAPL
Sequence of Gonadotropin-releasing hormone receptor (Homo sapiens) (P30968 whole entry, looked up): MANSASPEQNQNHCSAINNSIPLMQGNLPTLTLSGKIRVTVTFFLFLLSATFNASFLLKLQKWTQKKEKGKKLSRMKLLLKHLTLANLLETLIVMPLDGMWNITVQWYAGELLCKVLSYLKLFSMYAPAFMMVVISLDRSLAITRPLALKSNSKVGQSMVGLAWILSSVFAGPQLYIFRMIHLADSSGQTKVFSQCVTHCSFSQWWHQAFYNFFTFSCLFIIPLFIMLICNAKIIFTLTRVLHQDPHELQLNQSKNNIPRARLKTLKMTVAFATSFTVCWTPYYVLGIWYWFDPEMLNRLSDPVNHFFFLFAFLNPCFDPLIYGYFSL

Regarding `CCOC(=O)Oc1ccc(CCNC(=O)[C@H](CCSC)NC(C)=O)cc1OC(=O)OCC`, the Potency result in [1], in assay [2], in assay [4], in [5], in [6] and in [7] was “inactive” throughout. For the same compound, the Potency result in assay [8], in assay [9], in assay [10], in assay [11], in assay [12] and in [13] was “inactive” each time. The Potency result in assay [14], in assay [15] and in assay [17] was “inactive” throughout. In addition, the outcome in assay [3] was inactive. Besides, in assay [16], the Potency is 2370 nM (active).

In the case of `CC(C)NCC(O)c1ccc(NS(C)(=O)=O)cc1` (stereo not given), the Potency result in assay [1], in assay [2], in assay [5], in [6], in assay [7] and in [19] was “inactive” throughout. Moreover, the Potency result in assay [13], in assay [16] and in assay [17] was “inactive” in each case. Moreover, the result in assay [18] and in assay [3] was inactive.

Regarding `O=C1CCCCCCCCCCCCCC1`, the Potency result in assay [1], in assay [4], in [5], in assay [6], in assay [7] and in assay [8] was “inactive” throughout. The Potency result in assay [9], in assay [10], in [12], in assay [13], in assay [14] and in [15] was “inactive” in each case. Further, the Potency entry in assay [16] and in assay [17] was “inactive” in each case. The result in assay [18] and in assay [3] was inactive.

On to `COC(=O)c1ccccc1Cl`, for which the Potency result in [20], in assay [2], in assay [4], in assay [5], in assay [6] and in [7] was “inactive” each time. The Potency result in assay [19], in [8], in [9], in [10], in [11] and in assay [12] was “inactive” each time. Further, the Potency entry in [13], in assay [14], in assay [15], in assay [16] and in assay [17] was “inactive” throughout. Also, the outcome in assay [18] and in assay [3] was inactive.

Regarding `Nc1cccc(S(=O)(=O)c2cccc(N)c2)c1`, the Potency entry in assay [20], in assay [2], in assay [4], in assay [5], in assay [6] and in assay [7] was “inactive” in each case. Moreover, the Potency result in assay [19], in assay [9], in assay [10], in assay [11], in assay [12] and in assay [13] was “inactive” each time. Besides, the Potency result in [15] and in assay [16] was “inactive” each time. The result in assay [18] and in [3] was inactive.

`Cc1cc(C)c(C=O)c(C)c1`: the Potency entry in [20], in [2], in [4], in assay [5], in assay [6] and in assay [7] was “inactive” each time. The Potency result in assay [19], in assay [8], in assay [9], in assay [10], in assay [11] and in assay [12] was “inactive” throughout. The Potency entry in assay [13], in assay [14], in assay [15], in assay [16] and in [17] was “inactive” in each case. The outcome in assay [18] and in assay [3] was inactive.

Take `CCC=CC#N`: the Potency entry in [20], in [2], in assay [4], in assay [5], in [6] and in assay [7] was “inactive” each time. Besides, the Potency entry in [19], in [8], in [9], in [10], in assay [11] and in assay [12] was “inactive” throughout. For the same compound, the Potency entry in assay [13], in assay [15] and in assay [17] was “inactive” in each case. The result in [18] and in [3] was inactive.
